# Test results taken from PubChem BioAssay (NCATS).
# Records with an inconclusive call do not appear. A call without a number means that no potency is given here. Calls of active or inactive are those of the source. Unless noted, calls follow the shape of the full dose curve. Numbered stars: 1 amine (or outer) side, 2 acyl side, 3 side chain; on linkers, the order of the positions; unused ones are H or OH. Bridge positions count the residues as written; N and C are the ends. Square brackets hold non-standard residues; d marks the D form. Peptide text beside a SMILES is read from it. * marks the point of attachment. ξ: configuration not given here. ξhTyr(3S-OH,4S-OH,3'-OSO3H) = NC(C(=O)O)[C@H](O)[C@@H](O)c1ccc(O)c(OS(=O)(=O)O)c1; Orn(4R-OH,5R-OH) = O=C([C@H](C[C@@H](O)[C@@H](O)N[*:3])N[*:1])[*:2]; X2 = CCCCCOc1ccc(-c2cc(-c3ccc(C(=O)*)cc3)no2)cc1; X3 = C[C@H]1CN([*:1])C(C(=O)[*:2])[C@H]1O; ξGln(3R-OH) = NC(=O)C[C@@H](O)C(N)C(=O)O; ξPro(4R-OH) = O=C(O)C1C[C@@H](O)CN1; Octanoyl(6-Me) = CCC(C)CCCCC(=O)*; ξThr(3R) = C[C@@H](O)C(N)C(=O)O; dDab = NCC[C@@H](N)C(=O)O; Dab = NCC[C@H](N)C(=O)O
# Assays:
# [1] = qHTS for Inhibitors of the Functional Ribonucleoprotein Complex (vRNP) of Lassa (LASV) Arenavirus: LASV Primary Screen - GLuc reporter signal (AID 1347082; calls by dose curve; tested in HEK293 reporter line; also: nearly all actives have a fitted effect of over 60% in size)
# [2] = molecular target: Nucleoprotein (Lymphocytic choriomeningitis virus (strain Armstrong)) (UniProt P09992); experiment: qHTS for Inhibitors of the Functional Ribonucleoprotein Complex (vRNP) of Lymphocytic Choriomeningitis Arenaviruses (LCMV): LCMV Primary Screen - GLuc reporter signal (AID 1347086); also: nearly all actives have a fitted effect of over 70% in size; also: potency is read from the fitted curve at half-maximal effect
# [3] = Cytotoxicity counterscreen for inhibitors of SARS-CoV-2 cell entry (AID 1645845); also: nearly all actives have a fitted effect of over 50% in size
# Method in brief: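 Expi293F/hACE2 cells seeded overnight; cpd pin-transferred in DMSO, 1 h preincubation, + media, 48 h 37 C 5% CO2; ATPLite 1step luminescence; normalized to cells and no cells.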
# [4] = Primary qHTS to identify inhibitors of SARS-CoV-2 cell entry (AID 1645846); conditions: activity change, negative = inhibition: at 57.1 µM (top of the series) unless noted; also: nearly all actives have a fitted effect of over 45% in size
# Method in brief: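 Data are normalized to wells receiving SARS-CoV-2-S pseudoparticles and those given bald particles. Entry signal was luciferase luminescence in stable hACE2 Expi293F cells, 48 hr post-infection, after 1 hr compound pretreatment.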
# [5] = test system: CRL-7250; experiment: qHTS assay to identify novel small-molecules to repurpose for Merkel cell carcinoma treatment (AID 1296009; active = well fitted inhibition curve with a large enough effect; also: nearly all actives have a fitted effect of over 60% in size); conditions: MCC and control cell lines, CellTiter-Glo viability, 72 h; series mostly up to 92 µM
# Method in brief: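 Cells exposed to NPC (8-point) and MIPE (11-point) compound dilutions for 72 hr at 37 degree celsius; viability read by CellTiter-Glo luminescence, normalized to no-cell and DMSO in-plate controls.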
# [6] = Confirmatory qHTS for activators (rescue) of SARS-CoV-2 Cytopathic Effect (CPE) (AID 1508606); also: nearly all actives have a fitted effect of over 70% in size; also: potency is read from the fitted curve at half-maximal effect
# [7] = Primary qHTS for Huh7 cytotoxicity: counterscreen for inhibitors of MERS-S pseudotyped particle cell entry (AID 1479147); conditions: outcome: dose series up to 57.1 µM unless noted
# [8] = Primary qHTS for Vero E6 cytotoxicity: counterscreen for inhibitors of SARS-S pseudo-typed particle cell entry (AID 1479150); conditions: outcome: dose series up to 57.1 µM unless noted
# [9] = Confirmatory qHTS to identify inhibitors of SARS-CoV-2 cell entry (AID 1645844); also: nearly all actives have a fitted effect of over 45% in size
# Method in brief: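 HEK293-ACE2 cells (Expi293F stably expressing human ACE2) were pretreated with compounds for 1 hr at 37C, then infected with MLV-based particles carrying Wuhan-Hu-1 spike (C-terminal 19-aa truncation). Luciferase luminescence read after 48 hr; normalized to spike PP (100%) and bald PP (0%).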
# [10] = VSVG counterscreen qHTS to identify inhibitors of SARS-CoV-2 cell entry (AID 1645847); also: nearly all actives have a fitted effect of over 65% in size
# Method in brief: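 Counterscreen using VSV-G (not spike) pseudotyped MLV particles on ACE2-expressing Expi293F cells after 1 h compound preincubation; infection ran 48 h at 37 °C. Data normalized to VSV-G PP and bald-PP wells.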
# [11] = Confirmatory qHTS for VERO E6 Cytotoxicity Assay: Counterscreen for SARS-CoV-2 CPE Assay (AID 1508605); also: nearly all actives have a fitted effect of over 60% in size; also: potency is read from the fitted curve at half-maximal effect
# [12] = Primary qHTS for inhibitors of MERS-S pseudo-typed particle cell entry (AID 1479149); also: nearly all actives have a fitted effect of over 60% in size
# [13] = Primary qHTS for inhibitors of SARS-S pseudo-typed particle cell entry (AID 1479145); also: nearly all actives have a fitted effect of over 45% in size
# [14] = qHTS for inhibitors of Rabies Virus screened against the NCATS CANVASS Library (AID 1347402)
# [15] = qHTS for Inhibitors of the Functional Ribonucleoprotein Complex (vRNP) of Lymphocytic Choriomeningitis Arenaviruses (LCMV): Viability assay - alamar blue signal for LCMV Primary Screen (AID 1347085; calls by dose curve; tested in HEK293 reporter line; also: potency is read from the fitted curve at half-maximal effect; nearly all actives have a fitted effect of over 80% in size)
# Chain of Nucleoprotein (Lymphocytic choriomeningitis virus (strain Armstrong)) (P09992 whole entry, looked up): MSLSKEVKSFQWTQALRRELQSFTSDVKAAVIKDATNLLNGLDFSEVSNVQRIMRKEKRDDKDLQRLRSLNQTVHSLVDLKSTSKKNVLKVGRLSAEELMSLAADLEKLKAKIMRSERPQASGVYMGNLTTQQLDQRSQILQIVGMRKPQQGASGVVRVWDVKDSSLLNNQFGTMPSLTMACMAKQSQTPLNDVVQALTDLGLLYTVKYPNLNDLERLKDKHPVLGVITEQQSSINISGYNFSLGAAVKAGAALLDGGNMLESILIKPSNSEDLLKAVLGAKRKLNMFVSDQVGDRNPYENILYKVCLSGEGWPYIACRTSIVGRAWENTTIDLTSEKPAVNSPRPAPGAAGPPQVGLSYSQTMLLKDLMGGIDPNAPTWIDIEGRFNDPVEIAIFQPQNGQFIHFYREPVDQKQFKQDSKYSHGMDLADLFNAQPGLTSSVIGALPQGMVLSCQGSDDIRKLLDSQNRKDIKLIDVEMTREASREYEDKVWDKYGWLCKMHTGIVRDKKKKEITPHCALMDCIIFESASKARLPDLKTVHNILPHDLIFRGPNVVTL
compound,measurement,setting,value
C[C@@H]1CN(Cc2ccc(F)cc2)[C@@H](C)CN1C(=O)c1cc2c(C(=O)C(=O)N(C)C)cn(C)c2cc1Cl,Potency,[1],inactive
same,Potency,[2],30.6 µM (active)
same,Potency,[3],inactive
same,"activity change, negative = inhibition",[4],-24.1%
same,Potency,[5],inactive
CCC(C)CCCCC(=O)N[C@@H](CCN)C(=O)NC(C(=O)N[C@H](CCN)C(=O)N[C@@H]1CCNC(=O)C([C@@H](C)O)NC(=O)[C@@H](CCN)NC(=O)[C@@H](CCN)NC(=O)[C@@H](CC(C)C)NC(=O)[C@H](Cc2ccccc2)NC(=O)[C@H](CCN)NC1=O)[C@@H](C)O (stereo partly drawn) ({Octanoyl(6-Me)}-[Dab][ξThr(3R)][dDab][dDab][Dab]F[dL][dDab][dDab][ξThr(3R)]; lactam 4-C),Potency,[1],inactive
same,Potency,[4],inactive
same,Potency,[5],inactive
O=c1cc(-c2cccc3c2Sc2ccccc2S3)oc(N2CCOCC2)c1,Potency,[1],inactive
same,Potency,[2],inactive
same,Potency,[6],3.55 µM (active)
same,Potency,[5],inactive
CCN(CC)CCOCCOC(=O)C(CC)(CC)c1ccccc1,outcome,[7],inactive
same,outcome,[8],inactive
same,Potency,[9],inactive
same,Potency,[3],inactive
same,Potency,[10],inactive
same,Potency,[5],inactive
CN1CCC(c2cn(C)c3ccc(OS(=O)(=O)c4c(F)cccc4F)cc23)CC1,Potency,[11],inactive
same,Potency,[6],11.2 µM (active)
same,Potency,[5],inactive
COc1ccccc1OCCN1CC(COc2cccc3[nH]c4ccccc4c23)OCC1=O (stereo unspecified),Potency,[11],inactive
same,Potency,[6],inactive
same,Potency,[5],inactive
C[C@H](O)[C@H](O)[C@H]1CNc2nc(N)[nH]c(=O)c2N1,outcome,[7],inactive
same,Potency,[12],inactive
same,outcome,[8],inactive
same,Potency,[3],inactive
same,"activity change, negative = inhibition",[4],-28%
same,Potency,[5],inactive
"CCCCCOc1ccc(-c2cc(-c3ccc(C(=O)N[C@H]4C[C@@H](O)[C@@H](O)NC(=O)C5[C@@H](O)[C@@H](C)CN5C(=O)C([C@H](O)CC(N)=O)NC(=O)C([C@H](O)[C@@H](O)c5ccc(O)c(OS(=O)(=O)O)c5)NC(=O)C5C[C@@H](O)CN5C(=O)C([C@@H](C)O)NC4=O)cc3)no2)cc1 (stereo partly drawn) (X2-[Orn(4R-OH,5R-OH)][ξThr(3R)][ξPro(4R-OH)][ξhTyr(3S-OH,4S-OH,3'-OSO3H)][ξGln(3R-OH)][X3]; lactam 1-C)",Potency,[13],inactive
same,outcome,[7],inactive [at 26.4 µM]
same,Potency,[12],inactive
same,outcome,[8],inactive
same,Potency,[3],inactive
same,Potency,[5],inactive
Cn1nc(C(C)(C)C)cc1C(=O)N[C@@H](Cc1cccc(Cl)c1)C(=O)NCC#N,Potency,[11],inactive
same,Potency,[6],0.224 µM (active)
same,Potency,[5],inactive
CCCSc1nc(N[C@@H]2C[C@H]2c2ccc(F)c(F)c2)c2nnn([C@@H]3C[C@H](OCCO)[C@@H](O)[C@H]3O)c2n1,outcome,[7],inactive
same,Potency,[12],inactive
same,outcome,[8],inactive
same,Potency,[3],inactive
same,Potency,[5],inactive
CC1=C2C(=O)O[C@@H](c3ccoc3)[C@]2(C)CCC1,outcome,[14],inactive
same,Potency,[5],inactive
Cc1c(C)n(Cc2ccc(-c3ccccc3C(=O)O)cc2)c2ccc(C(=O)N[C@@H](C)c3ccc([N+](=O)[O-])cc3)cc12,Potency,[2],4.85 µM (active)
same,Potency,[5],inactive
CCc1c(Cl)c(O)c(Cl)c(O)c1C(=O)O[C@H]1[C@H](O)[C@H](OC)[C@H](OC/C2=C\C=C\C[C@H](O)/C(C)=C\[C@H](CC)[C@@H](O[C@@H]3OC(C)(C)[C@@H](OC(=O)C(C)C)[C@H](O)[C@@H]3O)/C(C)=C/C(C)=C/C[C@@H]([C@@H](C)O)OC2=O)O[C@@H]1C,Potency,[13],inactive
same,outcome,[7],inactive
same,outcome,[8],inactive
same,Potency,[5],inactive
CC(=O)O[C@]1(C(C)=O)CC[C@H]2[C@@H]3C=C(Cl)C4=CC(=O)[C@@H]5C[C@H]5[C@]4(C)[C@@H]3CC[C@@]21C,Potency,[15],24.3 µM (active)
same,Potency,[5],inactive
C[C@@H]1O[C@@H](O[C@H]2[C@H](OC(=O)[C@]34CCC(C)(C)C[C@H]3C3=CCC5[C@@]6(C)CC[C@H](O[C@@H]7O[C@H](CO[C@@H]8OC[C@H](O)[C@H](O)[C@H]8O)[C@@H](O)[C@H](O)[C@H]7O)C(C)(C)C6CC[C@@]5(C)[C@]3(C)C[C@H]4O)OC[C@@H](O)[C@@H]2O)[C@H](O)[C@H](O[C@@H]2OC[C@](O)(CO)[C@H]2O)[C@H]1O[C@@H]1OC[C@H](O)[C@H](O[C@@H]2OC[C@@H](O)[C@H](O)[C@H]2O)[C@H]1O (stereo partly specified),Potency,[11],1.91 µM (active)
same,outcome,[5],inactive [at 9.27 µM]
